High-throughput results as filed in PubChem BioAssay.
NRP1-CendR mod: alters CendR peptide binding to human NRP-1 | O14786 | FAM-RPARPAR peptide binding to NRP-1, fluorescence polarization | inhibition, % at 25 µM | actives 0.85% (n = 360,000);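 active = inhibition or corrected inhibition above about 18%, plus a signal ratio from 0.5 to 1.5, limit read from the data, passing the limit was not always enough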
VLA-4 inh: inhibition in a human VLA-4 binding assay | P13612 | VLA-4 expressing cells, ligand binding flow cytometry | inhibition, % (about 7 µM as worked out from the volumes in the protocol) | actives 0.2% (n = 330,000) | AID 2557; in the data active = inhibition above about 50%
A3G deaminase: blocks human APOBEC3G single-stranded DNA deamination; Q9HC16; AID 493012; actives 0.28% (n = 330,000); recombinant A3G, ssDNA deamination FAM/TAMRA fluorescence; inhibition, % at 20 µM;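 active = inhibition of at least 40% at 20 µM, with no more than 30% in the related APOBEC3A deaminase screen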;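 also: plate controls were DMSO wells with A3G for no effect and wells lacking A3G enzyme for full effect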
Target sequence (Q9HC16 whole entry, looked up): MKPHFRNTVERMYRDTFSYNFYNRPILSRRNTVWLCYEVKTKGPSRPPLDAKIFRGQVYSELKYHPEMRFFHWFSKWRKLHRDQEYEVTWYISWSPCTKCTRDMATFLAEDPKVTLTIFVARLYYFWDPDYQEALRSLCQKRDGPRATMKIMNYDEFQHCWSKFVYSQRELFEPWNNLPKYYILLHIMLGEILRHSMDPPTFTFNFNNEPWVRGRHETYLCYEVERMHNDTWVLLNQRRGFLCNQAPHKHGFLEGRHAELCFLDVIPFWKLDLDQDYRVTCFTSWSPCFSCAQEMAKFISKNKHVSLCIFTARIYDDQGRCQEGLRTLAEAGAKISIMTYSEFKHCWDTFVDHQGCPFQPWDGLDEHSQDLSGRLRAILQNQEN
beta cell repl: MIN6 beta-cell proliferation induction; MIN6 cells proliferation, ATPlite luminescence, 48 h; cells starved in 0.2% serum; 100% = growth in 10% serum; proliferation, % at 10 µM; actives 0.29% (n = 330,000); AID 2380;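 active = compounds whose signal lies at least 3.5 SD above the mean of all wells on their plate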;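 also: 0% = DMSO-treated cells in low-serum medium and 100% = 10% serum control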
A3A deaminase: human APOBEC3A DNA deaminase inhibition; P31941; recombinant A3A, FAM/TAMRA ssDNA deamination fluorescence; inhibition, % at 20 µM; actives 0.41% (n = 330,000); AID 493011;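 active = at least 40% inhibition at 20 µM here, with at most 30% in a related deaminase screen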;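 also: plate controls were A3A with DMSO for no effect and wells lacking A3A enzyme for full effect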
Target sequence (P31941 whole entry, looked up): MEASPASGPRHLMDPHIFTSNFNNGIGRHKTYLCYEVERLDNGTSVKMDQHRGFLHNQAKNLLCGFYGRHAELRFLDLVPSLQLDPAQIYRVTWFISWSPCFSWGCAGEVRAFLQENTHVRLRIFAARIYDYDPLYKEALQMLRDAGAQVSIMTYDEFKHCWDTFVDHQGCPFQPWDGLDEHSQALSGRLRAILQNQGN
The depositor's hits bear a star; / = no result shown. Compounds with a hit are over-represented: about 1.8% of the library has one in this group of screens.

SMILES | NRP1-CendR mod | VLA-4 inh | A3G deaminase | beta cell repl | A3A deaminase
CCCNC(=S)Nc1cccc(C(F)(F)F)c1 | 25* | 0 | -4 | -3 | 1
Cc1ccc(/C(N)=N/OC(=O)c2ccc(Cl)cc2Cl)cc1 | 52* | 11 | 6 | 0 | -1
Cc1cc(C)n(C2CC(=O)N(c3cc(Cl)cc(Cl)c3)C2=O)n1 (centres undefined) | 35* | 0 | -2 | -2 | 0
O=C(C1CC(=O)N(c2ccc3c(c2)OCCO3)C1)N1CCN(S(=O)(=O)c2ccccc2F)CC1 (centres undefined) | -5 | / | / | / | /
Cc1ccc(S(=O)(=O)N(Cc2ccccc2)Cc2ccco2)cc1 | 14 | 1 | -5 | -6 | -2
O=C(NCc1ccccc1Cl)C1CCCN(C(=O)Nc2ccc(F)cc2)C1 (centres undefined) | 1 | 3 | -9 | -3 | -4
CCOC(=O)c1c(NC(=O)c2c(C)noc2C)sc2c1CCCCC2 | 35* | -5 | -1 | -4 | 3
CC1CCC(NC(=O)CCS(=O)(=O)c2ccc3c(c2)oc(=O)n3C)CC1 (centres undefined) | -4 | 8 | -1 | -3 | 2
O=C(CNC(=O)c1ccccc1)NCCCSc1ccccc1 | 27* | 3 | -3 | -4 | -2
CCOc1ccc(-c2c(C(=O)N/N=C/c3sccc3C)nnn2-c2nonc2N)cc1 | 24* | -9 | -2 | 0 | 0
COc1cccc(C(NC(C)=O)c2nc(-c3ccc(C)c(C)c3)cs2)c1 (centres undefined) | 34* | / | / | / | /
COc1ccc(NC(=O)CCNC(=O)C2CCN(S(=O)(=O)c3ccccc3)CC2)cc1OC | -16 | / | / | / | /
CCCCC(c1nnnn1CC1CCCO1)N1CCN(c2nc3ccccc3s2)CC1 (centres undefined) | 18* | / | / | / | /
Cc1cc(C)n(-c2ccc(C(=O)Nc3nnc(C4CC4)s3)cc2)n1 | 26* | -16 | -1 | -3 | 1
CS(=O)(=O)N(CC(=O)Nc1ccccc1F)C1CCCCC1 | 23* | 15 | -3 | -1 | -2
COc1ccc2sc(-c3ccccc3OC)c(-c3ccc(SC)cc3)c2c1 | 2 | / | / | / | /
CCCc1sc(N)nc1-c1ccc(C)cc1 | 17* | -2 | 1 | -4 | -1
Oc1ccc2[nH]cnc2c1CN1CCCCC1 | 25* | -9 | -1 | -1 | -2
COc1ccc(N(C(=O)c2ccncc2)S(=O)(=O)c2cccc([N+](=O)[O-])c2)cc1 | 19* | 4 | -4 | 0 | -2
CC(=O)/C(=N/Nc1ccccc1)N1CCOCC1 | 7 | 22 | -2 | -2 | 0
COc1cccc(CN2CC(C(=O)NCCc3nccs3)CCC2=O)c1 (centres undefined) | 9 | / | / | / | /
COc1cc2c(cc1OC)C1=C(C#N)CC/C(=N\S(=O)(=O)c3cccc(Cl)c3)N1CC2 | -5 | 5 | -4 | 1 | 1
Cc1cc(C)c(S(=O)(=O)/N=C2\C=C(NS(=O)(=O)c3ccccc3)C(=O)c3ccccc32)c(C)c1 | 28* | -3 | 3 | -4 | 5
CC(C)(C)c1ccc(OCCC(=O)Nc2cccc(S(=O)(=O)N3CCOCC3)c2)cc1 | -2 | 12 | -8 | -3 | 6
C#CCOCCOCCOCCNc1nc(N2CCN(C(=O)CCCCCCCCCCNC(=O)[C@@H](CCSC)n3cc(CCO)nn3)CC2)nc(N2CCN(C(=O)CCCCCCCCCCNC(=O)[C@H](CCCN=C(N)N)n3cc(C[C@@H](C)CC)nn3)CC2)n1 | 21* | 12 | -5 | -7 | -4
SMILES | NRP1-CendR mod | VLA-4 inh | A3G deaminase | beta cell repl | A3A deaminase
CC(C)(C)c1cc(C(c2cccnc2)N2CCN(CCO)CC2)cc(C(C)(C)C)c1O (centres undefined) | 16 | 50* | -4 | -4 | 4
O=C(CS(=O)c1ccc(Br)cc1)N1CCOCC1 (centres undefined) | 8 | 0 | -5 | 4 | 1
O=C(CN1N=C(c2ccccc2)CCC1=O)NCCN1CCc2ccccc2C1 | -12 | 18 | -4 | 4.6* | 11
CCC1C(=O)Nc2ccccc2N1C(=O)COc1ccccc1 (centres undefined) | 26* | -5 | -7 | 0 | 0
CCCN(CCC)C(=O)Cn1c(=O)c2ccccc2n2c(=S)sc(-c3ccccc3C)c12 | -6 | -18 | 1 | 0 | 0
COc1ccccc1Nc1ccc2c(O)cc(S(=O)(=O)O)cc2c1 | 71* | / | / | / | /
CC1=CC(C)C2(CO)COC(c3ccc(O)cc3)C1C2C (centres undefined) | 0 | -1 | 0 | -1 | 1
CCCCN(C(=O)c1cc(S(=O)(=O)N2CCCCC2)ccc1Cl)c1c(N)n(CCC)c(=O)[nH]c1=O | -8 | / | / | / | /
O=C1CCCCN1CCC(=O)N1CCCC(N2CCN(c3cccc(Cl)c3)CC2)C1 (centres undefined) | 25* | -7 | -3 | 2 | 1
O=C(NCc1nnnn1-c1ccc(F)cc1)C1CC(=O)N(c2ccc(F)cc2)C1 (centres undefined) | 0 | 3 | -12 | 3 | -1
CC(C)(C)OC(=O)N[C@H](C(=O)OC(C)(C)C)c1ccccc1 | 36* | 20 | -8 | 7 | -1
Oc1[nH]c2ccc(Br)cc2c1N=NC(=S)Nc1ccc(F)cc1 | -1 | -2 | -3 | -6 | 1
Cc1noc(C)c1C(=O)N1CCC1(C)C(=O)NS(=O)(=O)c1cccc(Cl)c1 (centres undefined) | 41* | / | / | / | /
O=C(O)c1ccc(N2C(=O)c3ccccc3C2=O)cc1[N+](=O)[O-] | 3 | / | / | / | /
O=C(O)c1ccc(C(=O)Nc2cccc3ccccc23)c(C(=O)O)c1 | 25* | 10 | -1 | -4 | -9
COCCNC(=O)C1CC(c2ccc(F)cc2)=NO1 (centres undefined) | 9 | 0 | 1 | -3 | 2
COc1ccc(CC(=O)N2CCN(C(=O)Cc3ccc(OC)cc3)CC2)cc1 | -5 | -5 | -3 | 0 | 1
N#CCCN1CCN(CCC#N)CC1 | -9 | 25 | -5 | -1 | -2
O=C1c2cccc3cccc(c23)C(=O)N1Cc1cccnc1 | -6 | 9 | -11 | -1 | -3
Cc1cccc(NC(=O)c2cc3c(=O)n4ccccc4nc3n(CC(C)C)c2=N)c1 | 7 | 68* | -6 | -6 | -2
O=C(N/N=C/c1c[nH]c2ccccc12)c1cc(Cl)ccc1O | 3 | 7 | -11 | 2 | -6
OCCOCCn1c(CCNc2nc(-c3ccc(Cl)cc3)cs2)nc2cc(Cl)c(Cl)cc21 | 36* | 32 | 0 | -6 | -1
C[C@@]12C(=O)N(CC3CC3)CC(=O)N1[C@H](/C=C/c1ccccc1)[C@@H]1C(=O)N(c3ccccc3)C(=O)[C@@H]12 | 28* | 8 | 3 | -1 | 1
CS(=O)(=O)c1ccc(Cl)c(NC(=O)COC(=O)c2ccc(S(=O)(=O)N3CCCC3)cc2)c1 | 22* | 5 | -3 | -3 | 0
CCc1nc2c(OCc3ccccc3C)cccn2c1N(C)C(=O)CC(C)C | -3 | / | / | / | /
Fc1cnc(N2CCOCC2)nc1N1CCOCC1 | 21* | 3 | 2 | -2 | 1
